Measurements taken from PubChem BioAssay (EPA / NIEHS).
“And” between values parts separate entries of the source, which are not always exact repeats. Identical values can stand only once. Results filed as inconclusive are left out. Some structures have more than one record in an assay (separate samples or runs), and their calls can disagree. The source made the active and inactive calls. The calls were made as follows: active = hit-call score of the fitted dose curve at least 0.9, where 1 is the maximum; inconclusive = response in the unintended direction; inactive = score below 0.9.

biological target: Cellular tumor antigen p53 (Homo sapiens) (UniProt P04637); experiment: TOX21_p53_BLA_p4_ratio: Tox21 HCT-116 p53 Agonism Beta-lactamase Assay, Ratio, Phase 4 (AID 2283601)
From the text: TOX21_p53_BLA_p4 is a cell-based, single-readout assay that uses HCT116, a human intestinal cell line, […] in a 1536-well plate.TOX21_p53_BLA_p4_ratio is an assay readout measuring reporter gene via receptor activity and designed using inducible reporter (beta lactamase induction) detected with GAL4 b-lactamase reporter gene. The signal is derived from the ratio of cleaved (ch2) to uncleaved (ch1)reporter gene substrate used as the measure of target activity.Data from the assay component TOX21_p53_BLA_p4_ratio was analyzed into 1 assay endpoint. This assay endpoint, TOX21_p53_BLA_p4_ratio, was analyzed in the positive analysis fitting direction relative to DMSO as the negative control and baseline of activity. Using a type of inducible reporter, gain-of-signal activity can be used to understand changes in the reporter gene as they relate to the gene TP53. Furthermore, this assay endpoint can be referred to as a primary readout, because this assay has produced multiple assay endpoints where this ratio serves a reporter gene function to understand target activity. To generalize the intended target to other relatable targets, this assay endpoint is annotated to the DNA binding intended target family, where the subfamily is tumor suppressor.
Thawing Method: Place 14 mL of pre-warmed thaw medium into a 15 mL of conical tub. Remove the vial of cells to be thawed from liquid nitrogen and thaw rapidly by placing at 37C in a water bath with gentle agitation for 1-2 minutes. Decontaminate the vial by wiping with 70% ethanol before opening in a biological safety cabinet. Transfer the vial contents drop-wise into 14 mL of thaw medium in a sterile 15-mL conical tub. Centrifuge cells at 900 rpm for 4 minutes and resuspend in thaw medium. Transfer contents to the T75 tissue culture flask containing Thaw Medium and place flask in a humidified 37C/5% CO2 incubator. Switch to growth medium at first passage.Propagation Method: Aspirate medium, rinse once in DPBS, add 0.25% Trypsin/EDTA and swirl to coat the cell evenly. Add an equal volume of Growth Medium to inactivate Trypsin after 2-3 minutes incubation at 37C. Centrifuge cells at 900 rpm for 4 minutes and resuspend in growth medium. Cell should be passage or fed at least twice a week.Assay Protocol: Harvest cells from culture in growth medium and resuspend in assay medium. 2.2 Dispense 4000 cells/5 uL/well into 1536-well black/clear bottom plates using a Multidrop dispenser. After the cells were incubated at 37C for 5 hours, 23 nL of compounds dissolved in DMSO were transferred to the assay plate by a PinTool resulting in a 217-fold dilution. Incubate the plates for 16 hours at 37C, 5% CO2. Add 1 uL of 6X LiveBLAzer FRET B/G (CCF4-AM) Substrate Mixture to each well using a BioRAPTR dispenser and incubate the plates at room temperature for 2 hours. Measure fluorescence intensity at 460 and 530 nm emission and 405 nm excitation by an Envision detector. Data is expressed as the ratio of 460nm/530nm emissions. Add 4 uL of Cell-titer Glo to each well using BioRAPTR and incubate the plates at room temperature for 2 hours. Measure fluorescence intensity by a VewLux plate reader.

Cellular tumor antigen p53 (Homo sapiens), sequence (P04637 whole entry, looked up, the tested form may be a part): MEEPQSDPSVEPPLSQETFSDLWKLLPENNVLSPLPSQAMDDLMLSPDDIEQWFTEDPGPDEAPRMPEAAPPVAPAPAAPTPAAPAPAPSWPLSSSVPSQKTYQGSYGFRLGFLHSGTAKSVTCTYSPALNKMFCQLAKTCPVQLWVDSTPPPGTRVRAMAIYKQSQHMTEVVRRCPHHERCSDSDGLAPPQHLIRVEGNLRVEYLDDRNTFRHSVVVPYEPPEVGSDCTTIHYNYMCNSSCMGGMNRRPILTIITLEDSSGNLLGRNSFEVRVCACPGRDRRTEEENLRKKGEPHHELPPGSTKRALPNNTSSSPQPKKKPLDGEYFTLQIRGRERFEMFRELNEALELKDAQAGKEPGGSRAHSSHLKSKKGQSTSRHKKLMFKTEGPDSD

Row | SMILES | AC50 | outcome
1 | C[C@]12CC[C@@H]3c4ccc(O)cc4CC[C@H]3[C@@H]1CC[C@H]2O | 26.2 µM (active) | 
2 | O=c1[nH]sc2ccccc12 |  | inactive
3 | O=C1O[C@H]([C@@H](O)CO)C(O)=C1O |  | inactive
4 | COc1ccc2cc(S(=O)(=O)N[C@H](CC(=O)N[C@H](Cc3ccc(CN4[C@H](C)CCC[C@@H]4C)cc3)C(=O)N(C)C(C)C)c3ccc4c(c3)OCO4)ccc2c1 | 72.1 µM (active) | 
5 | CC/C(=C(/CC)c1ccc(O)cc1)c1ccc(O)cc1 | 38.3 µM (active) and 8.57 µM (active) | 
6 | c1ccc2ccccc2c1 |  | inactive
7 | Clc1cc(Cl)c2c(c1)N=C1CCCCCN1C2 |  | inactive
8 | O=C=NCCCCCCN=C=O |  | inactive
9 | CCCCCCCCCCCCO |  | inactive
10 | NC(=O)c1nc(-c2cccc(-c3cc(F)ccc3OCC(F)(F)C(F)(F)F)c2)n[nH]1 | 86.3 µM (active) | 
11 | CN(C[C@@H](CC[N+]12CCC(C3CCCCC3)(CC1)CC2)c1ccc(Cl)c(Cl)c1)C(=O)c1cc(C(F)(F)F)cc(C(F)(F)F)c1 | 27.5 µM (active) | 
12 | CN(C)c1ccc(C(=C2C=CC(=[N+](C)C)C=C2)c2ccc(N(C)C)cc2)cc1 | 52.5 µM (active) and 51.7 µM (active) and 30.8 µM (active) | 
13 | Oc1ccccc1 |  | inactive
14 | CC(=O)N1CCN(c2ccc(OC[C@H]3CO[C@](Cn4ccnc4)(c4ccc(Cl)cc4Cl)O3)cc2)CC1 | 44.3 µM (active) | inactive
15 | NCc1cccc(C2CCN(C(=O)c3ccc(C#Cc4ccccc4F)o3)CC2)c1 | 84.4 µM (active) | 
16 | CC1(C)NC(=O)N(c2ccc([N+](=O)[O-])c(C(F)(F)F)c2)C1=O |  | inactive
17 | CN1C(=O)CC[C@H]1c1cccnc1 |  | inactive
18 | O=c1ccc2ccccc2o1 |  | inactive
19 | OCCO |  | inactive
20 | Cc1cccc2ccccc12 |  | inactive

Row | SMILES | AC50 | outcome
21 | CC1=CC(=O)/C(=C(/C)O)C(=O)O1 |  | inactive
22 | CCN(Cc1cccc(S(=O)(=O)O)c1)c1ccc(C(=C2C=CC(=[N+](CC)Cc3cccc(S(=O)(=O)O)c3)C=C2)c2ccccc2S(=O)(=O)[O-])cc1 |  | inactive
23 | Cc1ccc2oc(CN(Cc3ccccc3)C(=O)Nc3c(F)cc(F)cc3F)c(-c3ccc(Cl)cc3)c2c1 |  | inactive
24 | O=C(O)c1ccccc1C(=O)OCc1ccccc1 |  | inactive
25 | CCCCCCCCN(C)CCCCCCCC |  | inactive
26 | Cc1c2ccccc2c(C)c2c1ccc1ccccc12 | 43.2 µM (active) and 30.5 µM (active) | 
27 | CCCCCc1ccc(N)cc1 |  | inactive
28 | O=C1CCC(C2CCCCC2)CC1 |  | inactive
29 | CC(C)(c1cc(Br)c(O)c(Br)c1)c1cc(Br)c(O)c(Br)c1 | 58.8 µM (active) and 71.4 µM (active) and 63.2 µM (active) | 
30 | COc1cc(C(=O)NC2CCN(C)CC2)ccc1Nc1ncc2c(n1)N(C1CCCC1)CC(F)(F)C(=O)N2C | 0.00404 µM (active) | 
31 | CCCOC(=O)c1cc(O)c(O)c(O)c1 |  | inactive
32 | Cc1cc(F)ccc1-c1cc(N2CC[C@@H](O)[C@H]2CO)ncc1N(C)C(=O)C(C)(C)c1cc(C(F)(F)F)cc(C(F)(F)F)c1 | 26.4 µM (active) | 
33 | CCO[Si](CCCNC(N)=O)(OCC)OCC |  | inactive
34 | O=C(O)c1ccccc1-n1cc(C(=O)O)c(=O)c2cc(Nc3c(F)cc(F)cc3Cl)c(Cl)cc21 |  | inactive
35 | CCCCCCCCCC(=O)O |  | inactive
36 | Oc1ccc2ccccc2c1 |  | inactive
37 | Cc1ncc(CO)c(CO)c1O |  | inactive
38 | CCN(CC)C(=O)c1cc(S(=O)(=O)Cc2ccccc2)c(N2CCC(c3ccccc3)CC2)cc1N(CC)CCN(C)C | 32.6 µM (active) and 42.6 µM (active) | 
39 | CC(C)(C)c1csc(-c2cc3cc(OCc4ccccc4CC(=O)O)ccc3o2)n1 | 49.9 µM (active) | 
